Source: PubChem BioAssay (NCI)
The panel holds about 83,000 compounds, 20% with a hit somewhere; the sample as a whole holds those more often.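 48-hour exposure, single concentration, 96-well plates; percent growth endpoint where 0 means no net growth. Active: below 10.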 Active and inactive are the calls of the source.

Key:
Assay in all cases: NCI-60 one-dose screen, 48 h (100 = growth as untreated, 0 = no growth, -100 = all killed)
Conditions in all cases: 10 µM
DU-145 prostate = test system: DU-145 prostate
K-562 leukemia = test system: K-562 leukemia
MALME-3M melanoma = test system: MALME-3M melanoma
MDA-MB-231 breast = test system: MDA-MB-231 breast
RXF 393 renal = test system: RXF 393 renal
SF-268 CNS = test system: SF-268 CNS
SF-295 CNS = test system: SF-295 CNS
SF-539 CNS = test system: SF-539 CNS
UACC-257 melanoma = test system: UACC-257 melanoma
M14 melanoma = test system: M14 melanoma

Measured: growth

CSC[C@H](NC(=O)COc1cccc2cnccc12)C(=O)NC(Cc1ccccc1)C(O)C(=O)N1CSC[C@H]1C(=O)NC(C)(C)C (stereo not given in full)
inactive: DU-145 prostate 98.9% | K-562 leukemia 107% | MALME-3M melanoma 105% | MDA-MB-231 breast 93.8% | RXF 393 renal 100% | SF-268 CNS 94.4% | SF-295 CNS 97.4% | SF-539 CNS 103% | UACC-257 melanoma 106% | M14 melanoma 99.3%

CC(=O)c1sc2c(c1OC(=O)c1ccc(Cl)cc1Cl)c(=O)n(-c1ccccc1)c(=S)n2-c1ccccc1
active: K-562 leukemia 0.912% | MALME-3M melanoma -79.2% | MDA-MB-231 breast -41.5% | RXF 393 renal 6.34% | SF-295 CNS -32.1% | SF-539 CNS -39.6% | M14 melanoma -76.1%
inactive: DU-145 prostate 44.1% | SF-268 CNS 18.9% | UACC-257 melanoma 49%

N=c1c(C(=O)OCc2ccccc2)ncc(CCl)n1O
inactive: DU-145 prostate 102% | K-562 leukemia 109% | MALME-3M melanoma 113% | MDA-MB-231 breast 95.8% | RXF 393 renal 94.9% | SF-268 CNS 94.9% | SF-295 CNS 124% | SF-539 CNS 104% | UACC-257 melanoma 81.8% | M14 melanoma 94.1%

Clc1ccc(-c2n[nH]c3c2Cc2ccccc2-3)cc1Cl
active: UACC-257 melanoma -6.12%
inactive: DU-145 prostate 130% | K-562 leukemia 92.4% | MALME-3M melanoma 102% | MDA-MB-231 breast 98% | RXF 393 renal 154% | SF-268 CNS 109% | SF-295 CNS 99.5% | SF-539 CNS 95.6% | M14 melanoma 100%

COc1ccc(OC)c(/C=C2\CCc3ccccc3C2=O)c1
inactive: DU-145 prostate 55.5% | K-562 leukemia 18.3% | MALME-3M melanoma 63.4% | MDA-MB-231 breast 52.9% | RXF 393 renal 60.3% | SF-268 CNS 56.3% | SF-295 CNS 32% | SF-539 CNS 26% | UACC-257 melanoma 75.3% | M14 melanoma 15%

O=c1cc(-c2ccccc2)oc2c1ccc1ccccc12
inactive: DU-145 prostate 102% | K-562 leukemia 102% | MALME-3M melanoma 146% | MDA-MB-231 breast 88.4% | RXF 393 renal 90.8% | SF-268 CNS 101% | SF-295 CNS 98% | SF-539 CNS 81.2% | UACC-257 melanoma 97.3% | M14 melanoma 98.9%

COc1cc(C(=O)NC(=S)Nc2ccc3ccccc3c2)cc(OC)c1OC
inactive: DU-145 prostate 102% | K-562 leukemia 88% | MALME-3M melanoma 90.1% | MDA-MB-231 breast 100% | RXF 393 renal 94.5% | SF-268 CNS 103% | SF-295 CNS 44.7% | SF-539 CNS 93.1% | UACC-257 melanoma 90.7% | M14 melanoma 115%

OCc1cccc2ccccc12
inactive: DU-145 prostate 108% | K-562 leukemia 99.3% | MALME-3M melanoma 132% | MDA-MB-231 breast 112% | RXF 393 renal 146% | SF-268 CNS 107% | SF-295 CNS 117% | SF-539 CNS 95.7% | UACC-257 melanoma 109% | M14 melanoma 110%

CC1(C)Nc2cccc3c(N=Nc4ccc(N=Nc5ccccc5)c5ccccc45)ccc(c23)N1
inactive: DU-145 prostate 120% | K-562 leukemia 123% | MALME-3M melanoma 132% | MDA-MB-231 breast 66.9% | RXF 393 renal 124% | SF-268 CNS 106% | SF-295 CNS 100% | SF-539 CNS 94.5% | UACC-257 melanoma 95.9% | M14 melanoma 91.6%

CCN(CC)CCNc1ccc(CO)c2sc3ccccc3c(=O)c12
inactive: DU-145 prostate 39.3% | K-562 leukemia 63.4% | MALME-3M melanoma 39.8% | MDA-MB-231 breast 50.1% | RXF 393 renal 36.6% | SF-268 CNS 40.5% | SF-295 CNS 44.9% | SF-539 CNS 50% | UACC-257 melanoma 11.6% | M14 melanoma 57.5%

COc1cc2nc3cc([N+](=O)[O-])ccc3c(Cl)c2cc1OC
inactive: DU-145 prostate 103% | K-562 leukemia 98.8% | MALME-3M melanoma 94.5% | MDA-MB-231 breast 99.4% | RXF 393 renal 120% | SF-268 CNS 99.8% | SF-295 CNS 103% | SF-539 CNS 96.4% | UACC-257 melanoma 93.1% | M14 melanoma 96.6%

COC(=O)c1ccc(NC(=O)CCl)cc1
inactive: DU-145 prostate 103% | K-562 leukemia 70.9% | MALME-3M melanoma 79.9% | MDA-MB-231 breast 64.9% | RXF 393 renal 95.7% | SF-268 CNS 89.5% | SF-295 CNS 69.3% | SF-539 CNS 96.7% | UACC-257 melanoma 60.4% | M14 melanoma 90.4%

Cc1cc(=O)n(-c2ccc(F)cc2)[nH]1
inactive: DU-145 prostate 109% | K-562 leukemia 99.1% | MALME-3M melanoma 102% | MDA-MB-231 breast 105% | RXF 393 renal 93.5% | SF-268 CNS 101% | SF-295 CNS 86.8% | SF-539 CNS 90.8% | UACC-257 melanoma 103% | M14 melanoma 108%

CCCC(C)OCC(=O)O (stereo not given)
inactive: DU-145 prostate 106% | K-562 leukemia 112% | MALME-3M melanoma 90.7% | MDA-MB-231 breast 105% | RXF 393 renal 96.4% | SF-268 CNS 99.2% | SF-295 CNS 98.5% | SF-539 CNS 102% | UACC-257 melanoma 90.2% | M14 melanoma 106%

O=C(CS)Nc1ccc2ccccc2c1
inactive: DU-145 prostate 113% | K-562 leukemia 96.8% | MALME-3M melanoma 126% | MDA-MB-231 breast 106% | RXF 393 renal 82.8% | SF-268 CNS 85.8% | SF-295 CNS 123% | SF-539 CNS 99.5% | UACC-257 melanoma 133% | M14 melanoma 111%

NC(=O)NC(=O)c1ccc(Cl)cc1
inactive: DU-145 prostate 116% | K-562 leukemia 101% | MALME-3M melanoma 92% | MDA-MB-231 breast 48.2% | RXF 393 renal 131% | SF-268 CNS 113% | SF-295 CNS 112% | SF-539 CNS 104% | UACC-257 melanoma 107% | M14 melanoma 96.1%

O=C(NCO)c1ccccc1
inactive: DU-145 prostate 99.8% | K-562 leukemia 94.5% | MALME-3M melanoma 91.3% | MDA-MB-231 breast 117% | RXF 393 renal 119% | SF-268 CNS 103% | SF-295 CNS 110% | SF-539 CNS 108% | UACC-257 melanoma 111% | M14 melanoma 106%

COc1cc(C(=O)N/N=C/c2cccc([N+](=O)[O-])c2)cc(OC)c1OC
inactive: DU-145 prostate 87.4% | K-562 leukemia 35.8% | MALME-3M melanoma 40.1% | MDA-MB-231 breast 65.1% | RXF 393 renal 60% | SF-268 CNS 73.6% | SF-295 CNS 48.2% | SF-539 CNS 66.2% | UACC-257 melanoma 76.3% | M14 melanoma 29.9%

CC(=O)Nc1c(C)cc(C)cc1C
inactive: DU-145 prostate 101% | K-562 leukemia 96.3% | MALME-3M melanoma 102% | MDA-MB-231 breast 114% | RXF 393 renal 113% | SF-268 CNS 95.4% | SF-295 CNS 94.3% | SF-539 CNS 103% | UACC-257 melanoma 104% | M14 melanoma 101%

COC(=O)Nc1cccc(Cl)c1OC
inactive: DU-145 prostate 114% | K-562 leukemia 113% | MALME-3M melanoma 106% | MDA-MB-231 breast 124% | RXF 393 renal 90% | SF-268 CNS 107% | SF-295 CNS 81.8% | SF-539 CNS 98.2% | UACC-257 melanoma 103% | M14 melanoma 110%

COc1nc(N)nc2c1ncn2C1OC(CO)CC1O (stereo not given)
inactive: DU-145 prostate 110% | K-562 leukemia 101% | MALME-3M melanoma 100% | MDA-MB-231 breast 112% | RXF 393 renal 112% | SF-268 CNS 108% | SF-295 CNS 113% | SF-539 CNS 45.6% | UACC-257 melanoma 111% | M14 melanoma 104%

C#C[C@H]1CCCCCC1O (stereo not given in full)
inactive: DU-145 prostate 110% | K-562 leukemia 101% | MALME-3M melanoma 104% | MDA-MB-231 breast 102% | RXF 393 renal 103% | SF-268 CNS 105% | SF-295 CNS 108% | SF-539 CNS 106% | UACC-257 melanoma 107% | M14 melanoma 107%

S=c1[nH]ccn1-c1ccccc1Cl
inactive: DU-145 prostate 106% | K-562 leukemia 101% | MALME-3M melanoma 120% | MDA-MB-231 breast 120% | RXF 393 renal 114% | SF-268 CNS 108% | SF-295 CNS 100% | SF-539 CNS 103% | UACC-257 melanoma 22.9% | M14 melanoma 108%

CC1(O)CCCCC1O (stereo not given)
inactive: DU-145 prostate 115% | K-562 leukemia 94.6% | MALME-3M melanoma 106% | MDA-MB-231 breast 108% | RXF 393 renal 112% | SF-268 CNS 106% | SF-295 CNS 110% | SF-539 CNS 97% | UACC-257 melanoma 83.4% | M14 melanoma 104%

O=C1Cc2ccccc2C(=O)O1
inactive: DU-145 prostate 129% | K-562 leukemia 106% | MALME-3M melanoma 122% | MDA-MB-231 breast 108% | RXF 393 renal 114% | SF-268 CNS 110% | SF-295 CNS 107% | SF-539 CNS 103% | UACC-257 melanoma 91.9% | M14 melanoma 98.7%

O=[N+]([O-])c1ccc(S(=O)(=O)NN=C2CCCCC2)cc1
inactive: DU-145 prostate 121% | K-562 leukemia 111% | MALME-3M melanoma 101% | MDA-MB-231 breast 108% | RXF 393 renal 117% | SF-268 CNS 116% | SF-295 CNS 97.8% | SF-539 CNS 109% | UACC-257 melanoma 95.6% | M14 melanoma 106%

NC(N)=Nc1cc2ccccc2c2ccccc12
inactive: DU-145 prostate 84.9% | K-562 leukemia 62.3% | MALME-3M melanoma 76.2% | MDA-MB-231 breast 80.1% | RXF 393 renal 78.8% | SF-268 CNS 82.6% | SF-295 CNS 55.9% | SF-539 CNS 89.1% | M14 melanoma 85%
active: UACC-257 melanoma 1.37%

O=C(c1ccccc1)C1CCC1
inactive: DU-145 prostate 117% | K-562 leukemia 99.3% | MALME-3M melanoma 117% | MDA-MB-231 breast 98.3% | RXF 393 renal 109% | SF-268 CNS 100% | SF-295 CNS 104% | SF-539 CNS 103% | UACC-257 melanoma 102% | M14 melanoma 108%

COc1ccc2c(NCCCCCCCCNc3c4ccccc4nc4cc(OC)ccc34)c3ccccc3nc2c1
active: DU-145 prostate -100% | K-562 leukemia -100% | MALME-3M melanoma -98.1% | MDA-MB-231 breast -89.5% | RXF 393 renal -74.3% | SF-268 CNS -99.3% | SF-295 CNS -92.1% | SF-539 CNS -100% | UACC-257 melanoma -88.8% | M14 melanoma -100%

O=C(CCl)N1CCN(C/C=C/c2ccccc2)CC1
inactive: DU-145 prostate 110% | K-562 leukemia 88.1% | MALME-3M melanoma 83% | MDA-MB-231 breast 100% | RXF 393 renal 86.4% | SF-268 CNS 87.7% | SF-295 CNS 105% | SF-539 CNS 104% | UACC-257 melanoma 85.8% | M14 melanoma 90.1%
